Compound activity: PubChem, National Center for Advancing Translational Sciences (NCATS)
An excerpt weighted towards active compounds, which were near 0.92% of everything screened.
NS1 function inh: inhibitors of influenza NS1 protein function | Potency, µM (doses to about 46.1 µM), for the others: top-dose activity, positive = more growth | hit rate 0.4% among 270,000; calls by dose curve; note: actives are rising curves; nearly all actives have a fitted effect of over 50% in size
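Read-out: OD600 growth recovery of NS1-expressing budding yeast. Cells grown overnight at 30C in -URA glucose medium, washed, resuspended and diluted 1:100 in 2% galactose assay medium, pH 6.0. Same strain lacking NS1 served as positive control.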
RE007 growth inh: less growth of the S. pombe RE007 Vpr strain. Potency, µM (doses to about 92.2 µM), inactives show at the top dose activity change, negative = less growth, actives largely listed as inhibitors. hit rate 0.21% among 360,000. S. pombe RE007 Vpr strain, BacTiter-Glo ATP luminescence, 24 h; active = well fitted falling curve with a large enough effect; inconclusive = small, poorly fitted or top-dose-only effect; inactive = no such curve, though single readings can be large or run the other way; note: % is set by controls: 0 for no effect and ±100 for the full control effect; nearly all actives have a fitted effect of over 50% in size
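Fission yeast strain RE007, carrying one chromosomally integrated HIV-1 vpr copy, was seeded at OD 0.01 in PMG+AL medium with 23 nL pinned compound. After 24 h at 30 °C and 99% humidity, viability was read by BacTiter-Glo luminescence.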
LmPK inh: blocks Leishmania mexicana pyruvate kinase activity; hit rate 0.37% among 290,000; Potency, µM (doses to about 57.5 µM), for inactives: at the top dose activity change, negative = inhibition, hits mostly inhibitors; Q27686; purified LmPK, Kinase-Glo ATP luminescence, 1 h; note: % is set by controls: 0 for no effect and ±100 for the full control effect
Target sequence (Q27686 whole entry, looked up): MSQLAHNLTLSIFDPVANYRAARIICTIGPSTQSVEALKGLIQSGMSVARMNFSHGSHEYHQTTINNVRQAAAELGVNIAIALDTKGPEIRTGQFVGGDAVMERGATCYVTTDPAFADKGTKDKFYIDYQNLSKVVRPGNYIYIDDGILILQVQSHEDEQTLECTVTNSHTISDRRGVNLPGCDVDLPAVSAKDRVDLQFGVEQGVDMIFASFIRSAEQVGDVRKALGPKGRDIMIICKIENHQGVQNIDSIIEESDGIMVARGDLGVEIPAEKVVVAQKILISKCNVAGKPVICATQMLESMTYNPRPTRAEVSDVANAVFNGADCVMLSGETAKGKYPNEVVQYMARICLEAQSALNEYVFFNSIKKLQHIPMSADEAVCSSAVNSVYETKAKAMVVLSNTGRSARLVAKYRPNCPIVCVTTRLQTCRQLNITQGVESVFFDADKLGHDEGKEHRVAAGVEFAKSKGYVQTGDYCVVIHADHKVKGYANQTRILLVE
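Pyruvate kinase activity monitored as ATP production (luciferase luminescence). Conditions: 0.1 nM enzyme, 0.5 mM PEP, 0.1 mM ADP, 1 h, RT; normalized against uninhibited and no-enzyme wells.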
AMA1-RON2 inh: inhibitors of Plasmodium falciparum AMA1-RON2 interaction. hit rate 0.2% among 360,000. Potency, µM (titrated, usually from 58.2 µM), inactives show at the highest dose activity change, negative = inhibition, hits mostly inhibitors. AlphaScreen AMA1-biotinylated RON2 peptide binding;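 note: 0% = vehicle wells and -100% = peptide control; nearly all actives have a fitted effect of over 45% in size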
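AMA1 (3D7) with his tag at 25 nM final met compounds first, then biotinylated RON2 peptide at 25 nM; detection used donor plus acceptor beads, 10 µg/mL apiece, read by AlphaScreen after 30 min at room temperature.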
Tb PYK inh: inhibitors of Trypanosoma brucei pyruvate kinase; hit rate 0.12% among 410,000; TbPYK enzyme, Kinase-Glo Plus ATP luminescence, 45 min; Potency, µM (doses to about 76.8 µM), inactives show at the top dose activity, negative = inhibition, actives largely listed as inhibitors; AID 624173; Q57TT1; note: % is set by controls: 0 for no effect and ±100 for the full control effect; nearly all actives have a fitted effect of over 50% in size
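Glycolytic pyruvate kinase of T. brucei was incubated with substrate, test compound and 130 uM ADP for 45 minutes at room temperature. Luminescent Kinase-Glo Plus signal was measured after 10 minutes.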
* marks the source's active call; other numbers are inactive results; [ ] = another dose, or the depositor's remark. Unless noted, calls come from the whole dose curve; as a rule, active = well fitted curve in the direction sought with a large enough effect; inconclusive = small, poorly fitted or top-dose-only effect, or another doubt; inactive = no such curve, though single readings can be large; an effect the other way counts as inactive or inconclusive. Potency is the fitted concentration of half-maximal effect.

`CCc1ccn2cc(-c3ccc4c(c3)OCO4)nc2c1` gave NS1 function inh -69%, RE007 growth inh inconclusive, LmPK inh 14µM*, AMA1-RON2 inh -10% and Tb PYK inh inconclusive.
O=C(/C=C/C(Cl)(Cl)Cl)Nc1ccc(Cl)cc1 was read as RE007 growth inh inconclusive, AMA1-RON2 inh -2% and Tb PYK inh 1%.
`CC(=NNC(=S)N1CC2CCC(CC2)C1)c1nccs1` gave RE007 growth inh 32µM*, AMA1-RON2 inh inconclusive and Tb PYK inh inconclusive.
O=C(/C=C/c1cccc(Cl)c1)c1ccc([N+](=O)[O-])o1 was read as RE007 growth inh 11µM*, AMA1-RON2 inh -29% and Tb PYK inh -12%.
For Cc1ccc(CNC(=O)C2CCCN(C(=O)Nc3ccc(F)cc3)C2)cc1 (stereo unspecified) the results were NS1 function inh -3%, RE007 growth inh 4%, LmPK inh 1%, AMA1-RON2 inh 5% and Tb PYK inh -1%.
Screening CN(C)c1ccc(NC(=O)CSc2nnc(-c3ccco3)c(-c3ccco3)n2)cc1 returned NS1 function inh -4%, RE007 growth inh -3%, LmPK inh 0%, AMA1-RON2 inh 18µM* and Tb PYK inh -12%.
`Cc1ccc(Nc2nc3nonc3nc2Nc2cccc(C(F)(F)F)c2)cc1Cl` gave Tb PYK inh 1%.
`CCOc1cc(CNc2cccc3ccccc23)cc(Br)c1OCC(=O)NC(C)(C)C` gave NS1 function inh 19%, RE007 growth inh -6%, LmPK inh -1%, AMA1-RON2 inh -9% and Tb PYK inh 2%.
`COc1ccc(/C=C/C(=O)c2ccccn2)cc1` gave RE007 growth inh inconclusive, LmPK inh 8.9µM*, AMA1-RON2 inh -7% and Tb PYK inh inconclusive.
CN(Cc1cccc(F)c1)C(=O)c1cccc(S(=O)(=O)N2CCN(Cc3ccccc3)CC2)c1 was read as NS1 function inh -34%, RE007 growth inh -13%, LmPK inh 1%, AMA1-RON2 inh -11% and Tb PYK inh -10%.
Oc1ccc(NC(=S)Nc2ccc(F)cc2)cc1 was read as NS1 function inh -7%, RE007 growth inh -6%, LmPK inh -4%, AMA1-RON2 inh 14% and Tb PYK inh 3%.
`O=C(/C=C/c1ccc(O)c(O)c1)O[C@H](Cc1ccc(O)c(O)c1)C(=O)O` gave NS1 function inh 5.6µM* and LmPK inh 21%.
CCOc1ccc2oc(C(=O)OCC(=O)N3CC(C)OC(C)C3)c(C)c2c1 (stereo unspecified) was read as RE007 growth inh -4%, AMA1-RON2 inh -2% and Tb PYK inh -1%.
`C=CCn1c(-c2ccc(Cl)cc2)c[nH]c1=S` gave NS1 function inh 1%, RE007 growth inh 8%, LmPK inh 7.9µM*, AMA1-RON2 inh 13% and Tb PYK inh inconclusive.
Cc1ccc(C(=O)Cc2ccccc2)c(O)c1 was read as RE007 growth inh -14%, AMA1-RON2 inh 19% and Tb PYK inh 3%.
`COc1ccc(N2C(=O)CC(Sc3n[nH]c(-c4cccc(C)c4)n3)C2=O)cc1` (stereo unspecified) gave NS1 function inh -2%, RE007 growth inh 20µM*, LmPK inh 5%, AMA1-RON2 inh 57% and Tb PYK inh -14%.
For COc1ccccc1-n1c(-c2cccnc2)n[nH]c1=S the results were NS1 function inh 6%, RE007 growth inh 12%, LmPK inh 14µM*, AMA1-RON2 inh -8% and Tb PYK inh inconclusive.
Screening CC(=O)O[C@]1(C(=O)CO)[C@@H](C)C[C@H]2[C@@H]3CCC4=CC(=O)C=C[C@]4(C)[C@@]3(F)[C@@H](O)C[C@]21C returned Tb PYK inh 4%.
Screening CC(=O)/C(=N/Nc1ccccc1[N+](=O)[O-])N1CCCc2ccccc21 returned NS1 function inh 1%, RE007 growth inh -19%, LmPK inh -2%, AMA1-RON2 inh 8.9µM* and Tb PYK inh -2%.
For COc1ccccc1C1Nc2cccc3cccc(c23)N1 the results were NS1 function inh -34%, RE007 growth inh 7.1µM*, LmPK inh 0%, AMA1-RON2 inh -28% and Tb PYK inh -9%.
For CCc1ccccc1N1CSC2=C(C#N)C(c3cc(OC)c(OC)cc3OC)CC(=O)N2C1 (stereo unspecified) the results were NS1 function inh 10µM*, RE007 growth inh -6%, LmPK inh -6%, AMA1-RON2 inh -21% and Tb PYK inh 10µM*.
O=[N+]([O-])c1cc(Cl)ccc1NCCc1ccccn1 was read as NS1 function inh -42%, RE007 growth inh -11%, LmPK inh 3%, AMA1-RON2 inh 22µM* and Tb PYK inh 1%.
